In the supplement of paper PMC11417369:
The full ranking holds about 25,000 sequences; the median of “ln(normalized median fluorescence intensity)” is about 9.3, and the highest 2% start at about 10. The full list was thinned out, with the highest values kept by preference.

tested on: PF3D7_0420300 AP2 domain 1 (GST-tagged); experiment: gcPBM binding intensity (ln(normalized median fluorescence intensity)); higher = stronger DNA binding
Outline: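 Each value is the highest Masliner-normalised natural-log median intensity across replicate spots of either orientation of a probe. The probes were primer-extended double-stranded 36-bp intergenic genomic sequences on an Agilent 4 × 180k array, alongside negative controls, exposed for 1 h to GST-tagged P. falciparum DNA-binding domains expressed in E. coli. Bound protein was picked up with Alexa488 anti-GST antibody and scanned at 488 nm.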

| Sequence | gcPBM binding intensity (ln) |
| --- | --- |
| AATGAACTCACGAGCACACACACACCGATATATATA [CACACA_site4710] | 10 |
| TTCTATATTTTAGCTGATAATATTATGAGCTTCACT [XGTACX_negctrl_site427] | 9.08 |
| ATAAAATACAGATAAACACACATATAAACACCCATA [CACACA_site5381] | 9.92 |
| TTATTATTAAGACACACACACAAAAAAAAAAAAAAA [CACACA_site6805] | 9.73 |
| CACATACAGATATATACACACAAATATAAATACACA [CACACA_site6512] | 9.98 |
| TATATAAAGAAACACACACACACCTTATAATTATTA [CACACA_site4062] | 10 |
| TATTAATTATATTTATGTACATAATCATATTATTAT [XGTACX_site7938] | 9.37 |
| TAATATATATATATATGTACATATATATTATGTATA [XGTACX_site4690] | 9.07 |
| CACACCCACAGACACACACACACATATATATATATA [CACACA_site363] | 10.2 |
| TAAAAAAAAACAGAAACACACATTATTCATATATAT [CACACA_site2049] | 9.77 |
| TTAAACCGTGGGAGCACACACACACCCCCACCCATA [CACACA_site331] | 10.2 |
| CACCCCCACAGACACACACACACACCCATATATATA [CACACA_site364] | 10.3 |
| TATTTATATTTATATACACACATATATACCTATATA [CACACA_site7820] | 9.48 |
| AAAAAAAACAGACACACACACATACAAAATATATAT [CACACA_site1449] | 10.2 |
| TATATACATAGACACCCACACACAAAAAAAAAAAAA [CACACA_site8186] | 9.75 |
| CACAGATAAATTAACACACACACACCGATATATATA [CACACA_site6049] | 10.2 |
| ACTATTTTCTTCAAAACATGCACCACATAAACATAA [TGCATGCA_site200] | 9.18 |
| TATATATATATACATACATGCATATATATATATATA [TGCATGCA_site513] | 9 |
| CACACGCACGAACACACACACACACGCATATAAATA [CACACA_site6302] | 10.3 |
| AAAAAAAACAGACACACACACAAATACATACACAAA [CACACA_site705] | 10 |
| AGCTAATATATCTTATATTCATATAAAAAAATATAT [CACACA_negctrl_site1786] | 8.94 |
| TTTAACATAAATTAAACACACAATAAAATACATTAA [CACACA_site6699] | 9.54 |
| AAAAAAAAAAAACACACACACACACCGATACATACA [CACACA_site8849] | 10.3 |

| Sequence | gcPBM binding intensity (ln) |
| --- | --- |
| TAGTATTTATATGATTAACACACATATGGGTATTAA [CACACA_site8363] | 9.28 |
| TTATATATTAAGAAATGTACGAAAAAAAAAATTATA [XGTACX_site3893] | 9.2 |
| ATGTAATATATTATATGTACATATTTTTATGTAGAT [XGTACX_site5945] | 9.2 |
| CATACATACAAACACACACACACACCGATATATATA [CACACA_site8952] | 10.3 |
| AAATATATTATAAATTGTACGTTTATATATATTATT [XGTACX_site5110] | 9.35 |
| ACAAAAAAAAAAAAAATACACACACATAAAAAAAAA [TGCATGCA_negctrl_site333] | 9.72 |
| CACTAAAATGGACACACACACACACCGATATATATA [CACACA_site6139] | 10.2 |
| TAAACAGACATATAAACACACATATAAACAGACATA [CACACA_site7214] | 9.91 |
| TATAACATAGGACACACACACATACATACACAAAAA [CACACA_site5062] | 10.2 |
| ATATTATTTTAAAGTACACACATATATTGATATATA [CACACA_site7153] | 9.39 |
| CATACAGATATATATACACACATACAGATAAATACA [CACACA_site4592] | 9.83 |
| AAAATACCCGGACACACACACATATATATATATATT [CACACA_site6137] | 9.96 |
| ATAATATGAAAACACACACACACACCCAAAAAAAAA [CACACA_site2011] | 10.2 |
| CATATACGCAAACACACACACATATATATATATATA [CACACA_site501] | 10 |
| AATGCTATCATTAATGCACACATTTAAACTTAATAT [CACACA_site5878] | 9.36 |
| AACATATACACGAACACACACACATATAAATAAATA [CACACA_site6380] | 9.96 |
| GGGAAATATTGAAACACACACGAACGCACGTATTTC [CACACA_site6258] | 9.54 |
| TGTAGTCTGGAGAAAAGTACATAGTATCTGGTAGCT [XGTACX_site2031] | 9.32 |
| ACAAAATAAAAACACACACACAAACACAAAAAAATA [CACACA_site3390] | 10.3 |
| AAAAAAAAAAAACACACACACACATTCAATATAAAA [CACACA_site40] | 10 |
| CATAAAAATTGAAGCACACACACAAAAGAAATACAA [CACACA_site1112] | 10.2 |
| TTTTTTTTTTTTTTTTTTTTCTTCATTTAATTTATA [GTGCAC_negctrl_site17] | 8.31 |
| TATATAAAGATATATACACACAAAAAAAAAAAAAAA [CACACA_site6778] | 9.32 |

| Sequence | gcPBM binding intensity (ln) |
| --- | --- |
| CATATACATACACATACACACATACAGACATACACA [CACACA_site6919] | 9.83 |
| TACTAGCAAATACATACACACACACCCATATACATA [CACACA_site9163] | 10.1 |
| ATAACATATATATATACACACACATATATATATGAA [CACACA_site7983] | 9.79 |
| TAAATATATATTATATGTACTTATATATATATATAT [XGTACX_site4448] | 9.13 |
| TACCTATACCTATACACACACACACGGAAATAAATA [CACACA_site6750] | 10.3 |
| TAATATATGTATTGCACACCTATAACCATTATTTCT [CACACA_site1498] | 9.51 |
| AGATAAAATATATACACACACATAAATACGTACAAA [CACACA_site1086] | 10.1 |
| ATATAAATAAACAGGTGTACTATAATGTTCATAGTA [XGTACX_site1553] | 9.47 |
| ATTATATTAATTTATAGTACAATATTTATATATATG [XGTACX_site4668] | 9.2 |
| TTTTTTTTTCAAGAGGTGCGTGTATTTTAACAAAAA | 9.03 |
| TAGAAGCATGGACACACACACATACATACCCATACA [CACACA_site4916] | 10 |
| ATAAATATATATTTACGTACATATTATATATATATA [XGTACX_site6172] | 9.27 |
| AAAAAAAAAAAAAACACACACACACCCAAATATATA [CACACA_site1169] | 10.1 |
| GTAACATACACATATACACACACACCGATATACATA [CACACA_site8278] | 10.2 |
| TAAATTTTAATATGCACACAAAATGTTATATTAAAA [CACACA_site4366] | 9.11 |
| ATTACATACACGCGCACACACAAAAAAAAAAAAAAA [CACACA_site1334] | 9.57 |
| ATAAAATTTTATATGGGTACATAATATAATATATAT [XGTACX_site8160] | 9.21 |
| AAAAAACAGACATACACACACACACGGATATTTATA [CACACA_site7570] | 10.3 |
| TAGAATAATCTATAAACACACAAACCCAACAAAAGA [CACACA_site6132] | 9.86 |
| TGAAAAAAGAAAAATACACACATATAATATAATATA [CACACA_site2255] | 9.7 |
| CACAAACACCCAAACACACACACACCGACATACATA [CACACA_site4410] | 10 |
| ACATAAAAATTATGCACACTTAATAAAGCGAAATGT [CACACA_site3183] | 9.45 |
| TATATATATATATACACACACACACCCATATATATA [CACACA_site2538] | 10 |

| Sequence | gcPBM binding intensity (ln) |
| --- | --- |
| CAGTTGGAAGGAAAGTGTACATAAAAAAAAATATAA [XGTACX_site8784] | 9.09 |
| GTACATATAAATATTACACACATTTTCATTTTTAAC [CACACA_site1986] | 9.56 |
| ATAGTATACAGACACACACACACACGGATATAAATA [CACACA_site6914] | 10.3 |
| AGATATAAGAAAAGCACACACACACCCAAAAAAAAA [CACACA_site2826] | 10.2 |
| TTCCCATGTAATATTAAACACACACCCATATAACAC [CACACA_site7905] | 9.76 |
| TTTATTAATTTATAGTGTACATATTAATAATATATT [XGTACX_site7949] | 9.09 |
| CACAAAAAAAATTATACACACACACCCATATATATA [CACACA_site8255] | 9.99 |
| GTAAAAAAATAGCACACACACAAAAACACGCACAAA [CACACA_site6723] | 10.2 |
| ATAAATTCATTATATTGTACAAACAAATGAAAAAAA [XGTACX_site8304] | 9.09 |
| CATAAATACAAATATACACACATATTTATATTTATA [CACACA_site7277] | 9.54 |
| GATATATAAATAAATACACACATAAAATAGAAATAT [CACACA_site6881] | 9.93 |
| TATATATATAAACACACACACACACCCAAGCGTAGC [CACACA_site4210] | 10.1 |
| CAAAAAAAATTATACACACACACACCGATATATATA [CACACA_site4719] | 10.2 |
| GTTTGGTGGTGTTTTGGTACGTACGGGGGTGTATGT [XGTACX_site1211] | 10.1 |
| CCATTTTTTTTATACGCACACGTCATACTTTTAAAA [CACACA_site4988] | 9.46 |
| AAAAAAAAAAGACACACACACACAAATACATACACA [CACACA_site6472] | 10.1 |
| TATATATATATACCAACACACATACAGATATATATA [CACACA_site5060] | 9.7 |
| ATATTTACTCACGTCTTGCACTGAGCAAGCATTATA | 9.02 |
| TATTATTCTACTATTATATTCTATATTATTTATAGT [CACACA_negctrl_site499] | 9.37 |
| CATACATACAAACACACACACATATAAATACATACA [CACACA_site4625] | 10.2 |
